eIF4H FP inh – inhibitors of RNA binding by human eIF4H | Q15056 | eIF4H fluorescence polarization binding assay | 0.94% of 290,000 active | inhibition, % at 35 µM | AID 2012;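 further: calls also rest on retests at 20 µM and on dose response follow-up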
PABP1 MLLE inh – blocks PAM2 peptide binding to the PABP1 MLLE domain. 0.36% of 360,000 active. inhibition, % at 20 µM. GST-MLLE / FITC-PAM2 fluorescence polarization. P11940; in the data active means inhibition above about 35%, passing the limit was not always enough;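 further: plate controls were DMSO wells with GST-MLLE for no effect and wells lacking GST-MLLE protein for full effect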
M18AAP inhibitor – blocks P. falciparum M18 aspartyl aminopeptidase; inhibition, % at 7.35 µM; 1.2% of 290,000 active; recombinant PfM18AAP, H-Glu-NHMec fluorogenic cleavage; AID 1822;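 active means inhibition above the campaign mean inhibition over all tested compounds plus 3 SD, cut at about 28% in these data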;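 further: 0% = plate median of test compound wells and 100% = 2 mM ZnCl2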
PERK inh – blocks human PERK kinase; inhibition, % at 5.6 µM; 0.17% of 220,000 active; Q9NZJ5; CHO PERK-DD fusion, SEAP luminescence translation reporter;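 active means inhibition above the mean inhibition of all tested compounds plus 3 SD, set separately per screening campaign, cut at about 2.9% in these data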;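 further: PERK kinase domain activated by AP20187 dimerizer at 100 nM; 0% = DMSO with dimerizer and 100% = rapamycin at 8.4 µM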
PABP FP inh – blocks human PABP binding to poly(A) RNA; inhibition, % at 35 µM; 1% of 290,000 active; P11940; fluorescence polarization; AID 2014;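 further: calls also rest on retests at 20 µM and on dose response follow-up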
eIF4E-4G inh – inhibitors of eIF4E and eIF4G interaction in translation initiation; TR-FRET eIF4E-eIF4GI(517-606) binding, 2 h; inhibition, % at 21.7 µM; 0.37% of 220,000 active; AID 782;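 active means inhibition above about 30%, limit read from the data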;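 further: 0% = full FRET control wells and 100% = background wells lacking eIF4GI fragment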
Active calls of the source: *; · = no result shown; [ ] = dose if it differs, or a comment. A selection: hits, their analogues and other compounds. The true share with any hit is near 2.4%. Unless noted, how the calls were made is not given here.

SMILES	eIF4H FP inh	PABP1 MLLE inh	M18AAP inhibitor	PERK inh	PABP FP inh	eIF4E-4G inh
Cc1nn(-c2ccccc2)nc1-c1nnc(-c2ccc(C(F)(F)F)cc2)o1	-9	-6	-8	-1	-3	-3
CCN(CC(=O)Nc1cc(Cl)ccc1OC)CC(=O)NC1CCS(=O)(=O)C1 (stereo unspecified)	-3	-2	-1	1	5	3
O=C(CSc1nnc2c(n1)[nH]c1ccccc12)NCc1ccco1	26	43*	-3	0	-14	4
CC(=O)c1ccc(N(CC(=O)NCc2ccc3c(c2)OCO3)C(=O)c2csnn2)cc1	-14	23	4	·	6	·
COC(=O)CSc1nnc(-c2cccc(NC(=O)c3ccc(C)cc3)c2)n1C	1	-30	2	0	-4	72*
O=C(O)c1ccccc1C(=O)NCC(O)COc1ccc(Cl)cc1 (stereo unspecified)	1	-9	-13	0	-3	1
O=C(NC(=S)Nc1cccc(O)c1)c1cncc(Br)c1	·	42*	·	·	·	·
COCCN1CN(S(=O)(=O)c2cccc(Cl)c2)c2nc3ccccc3nc21	-21	8	5	·	14	·
Cn1c2ccccc2c2nnc(SCC(=O)Nc3cccc(O)c3)nc21	-6	17	8	·	13	·
Cn1cccc1C1Nc2ccccc2NC2=C1C(=O)CC(C)(C)C2 (stereo unspecified)	125	115	12	1	119*	4
CCOC(=O)c1[nH]c2c(c1C)C(=O)CC(c1ccco1)C2 (stereo unspecified)	99*	-14	-18	1	8.4*	8
NS(=O)(=O)c1ccc(NC(=O)C2Cc3ccccc3CN2C(=O)c2ccco2)cc1 (stereo unspecified)	70*	13	-10	·	34*	·
Cc1nc2cc3nc(C(F)(F)F)[nH]c3cc2[nH]1	0	9	2	2	-5	15
O=C(CSc1nc(-c2ccccc2)nc2c1Cc1ccccc1O2)Nc1ccc(C(=O)O)cc1	98	6	-4	1	2	60*
Cc1cc(CSc2ccc(Cl)cc2)ccc1N	·	-5	·	·	·	·
Cc1ccc(C)n1-c1ccc(C(=O)O)cc1	91*	·	9	2	51*	13
COc1ccccc1N1C(=N)S/C(=C\c2ccc(-c3ccccc3C(=O)O)o2)C1=O	59*	-89	-6	1	4	17
COc1ccc(S(=O)(=O)N2CCCCC2)cc1NC(=O)c1cnc(C)cn1	·	8	·	·	·	·
O=C(Oc1ccc(=O)n(-c2ccccc2)n1)c1ccc(Cl)cc1	-2	10	5	1	12	7
O=C(/C=C/c1ccco1)NCC1COc2ccccc2O1 (stereo unspecified)	-3	1	-57	0	29	6
CN(C)Cc1cc(O)c(CN(C)C)cc1O	80	79*	28	2	44	16
CCCCCCCCCCCCCCCC[n+]1ccc(C(N)=O)cc1	-9	-91	9	0	3	78*[fluorescence artefact?]
Cc1ccccc1-n1c(O)cc(=O)[nH]c1=S	53*	19	7	2	22	6
CCN(CCCNC(=O)CN1C(=O)COc2ccccc21)c1ccccc1	-7	-7	8	-1	3	8
CCCC(=O)N(c1ccc2oc(C)c(C(C)=O)c2c1)S(=O)(=O)c1ccc(C(=O)O)cc1	-7	4	5	·	5	·
SMILES	eIF4H FP inh	PABP1 MLLE inh	M18AAP inhibitor	PERK inh	PABP FP inh	eIF4E-4G inh
COc1ccc(C(=S)N2CCN(c3ccccc3Cl)CC2)cc1OC	8	40*	13	-1	22	-2
Cc1cc(Cl)ccc1N=c1ssnc1Cl	0	18	7	1	6	48*
CC1CCN(C(=O)CCC(=O)Nc2ccc([N+](=O)[O-])cc2)CC1	·	-11	·	·	·	·
CCCCCCCCCCCCCCCCn1cc[n+](CC(C)=O)c1	12	-30	0	1	5	68*
COc1ccc(N(C(C)C(=O)Nc2cccnc2)S(C)(=O)=O)cc1 (stereo unspecified)	4	7	-3	0	-1	-5
CC(C)CCn1c(O)c(N=NC(=O)Cn2ccc(C(F)(F)F)n2)c2ccccc21	1	1	0	1	-13	2
Cc1c(C(=O)OCc2ccccc2)[nH]c2c1C(=O)CC(c1ccco1)C2 (stereo unspecified)	81	8	-6	0	0.7*	15
COc1ccccc1CN1CCN(C(=O)c2ccncc2)CC1	0	2	-1	0	14	63*
CCOC(=O)N1CCC(NC(=O)CC2C(=O)NCCN2Cc2ccccc2)CC1 (stereo unspecified)	8	-9	-4	·	2	·
O=C(CN(Cc1ccccc1)C(=O)CSc1nnc(COc2ccccc2)o1)NC1CCCC1	4	25	2	1	0	2
O=C(/C=C/c1ccco1)NC(=S)Nc1ccc(N2CCCC2)cc1	93*	36*	16	0	1.9*	4
O=C(NN=C1CCN(Cc2ccccc2)CC1)c1cc2ccccc2cc1O	97*	4	2	1	3.6*	9
CC1CN=C(c2ccccc2)O1 (stereo unspecified)	·	8	·	·	·	·
O=c1[nH]c(SCc2ccccc2)nc2ccsc12	0	4	-11	-1	3	0
CCc1ccc(-c2nc(CSCC(=O)N3CCN(c4ccccn4)CC3)c(C)o2)cc1	-10	39*	2	-1	-2	2
Cc1ccc(S(=O)(=O)NCCCN(C)C)cc1	-7	4	3	3.2*	7	3
CN1C(=O)[C@H](Cc2ccc([N+](=O)[O-])cc2)NC1=S	-5	-97	16	·	10	·
N#CCCN(NC(=O)OCc1ccccc1)C(=O)OCc1ccccc1	·	-4	·	·	·	·
O=C(c1ccc(F)cc1)[C@@H]1[C@@H](C(=O)c2ccccc2)[C@@]2(C(=O)Nc3ccccc32)[C@H]2c3ccccc3C=CN12	51*	·	1	0	6	2
COc1ccccc1NC(=O)COc1ccc(/C=N/NC(=O)CSCc2ccc(Cl)cc2)cc1	-4	-1	5	3.3*	-6	-31
N#C/C(=C(\O)Cc1ccccc1)c1nc2ccccc2[nH]1	2	-2	2	-1	9	-26
CCC(CC)C1C(C#N)=C(N)SC(N)=C1C#N	11	-10	31*	2	-1	-1
Cc1cc(N2CCCC2)c(F)cc1/C=C\[N+](=O)[O-]	58	-113	8	1	0.6*	1
O=C(O)c1ccc2c3c(cccc13)C(=O)N(c1ccccc1)C2=O	81	0	-10	1	-14	11
O=C(COC(=O)c1ccccc1Nc1cccc(C(F)(F)F)c1)NCc1ccco1	54*	-16	-1	0	9	2
O=C(O)CCCCCn1c(SCC(=O)N2CCCC2)nc2ccsc2c1=O	-2	4	-5	1	-4	1
